Results from PubChem BioAssay (NCATS).
Values joined by “and” are separate entries in the source; they are usually repeats but may differ in a detail not shown here. Identical values can stand only once. Inconclusive results are not listed. Active and inactive are the calls of the source. Unless noted, the call rests on the fitted dose curve; in most records, active means well fitted curve in the direction sought with a large enough effect; inconclusive means small, poorly fitted or top-dose-only effect, or another doubt; inactive means no such curve, though single readings can be large; an effect the other way counts as inactive or inconclusive.

Columns and labels:
Es-2 = assay: Primary qHTS to identify gynecologic anti-cancer compounds using libraries of approved drugs and bioactive compounds (AID 1345084); conditions: Gynecologic cancer cell panel viability, ATPlite luminescence, 48 h; series mostly up to 57.5 µM; further: nearly all actives have a fitted effect of over 55% in size; further: potency means the concentration at half of the fitted maximal effect
Method in brief: (§1)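 ATP-based viability (ATPlite), 1,000 cells/well, 16 h pre-incubation, 48 h compound at 37 C, 5% CO2, 15 min RT before read.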

HeLa = assay: as above; conditions: Gynecologic cancer cell panel viability, ATPlite luminescence, 48 h; series mostly up to 57.5 µM
Method in brief: as §1

Hek293T = assay: as above; conditions: Gynecologic cancer cell panel viability, ATPlite luminescence, 48 h, control line for the selectivity index; series mostly up to 57.5 µM
Method in brief: as §1

JEG-3 = assay: as above; conditions: Gynecologic cancer cell panel viability, ATPlite luminescence, 48 h; series mostly up to 57.5 µM
Method in brief: as §1

OV90 = assay: as above; conditions: Gynecologic cancer cell panel viability, ATPlite luminescence, 48 h; series mostly up to 57.5 µM
Method in brief: as §1

PA-1 = assay: as above; conditions: Gynecologic cancer cell panel viability, ATPlite luminescence, 48 h; series mostly up to 57.5 µM
Method in brief: as §1

SKOV3 = assay: as above; conditions: Gynecologic cancer cell panel viability, ATPlite luminescence, 48 h; series mostly up to 57.5 µM
Method in brief: as §1

Tov-21-G = assay: as above; conditions: Gynecologic cancer cell panel viability, ATPlite luminescence, 48 h; series mostly up to 57.5 µM
Method in brief: as §1

Tov112D = assay: as above; conditions: Gynecologic cancer cell panel viability, ATPlite luminescence, 48 h; series mostly up to 57.5 µM
Method in brief: as §1

[1] = Drug repurposing screens with cells derived from glioblastoma tumor samples (AID 1345199); conditions: GBM patient neurospheres viability, ATP luminescence, 48 h; further: nearly all actives have a fitted effect of over 40% in size; further: potency means the concentration at half of the fitted maximal effect; on activity, negative = cell killing: on the % scale 0 is the no-effect control and ±100 the full control effect
Method in brief: (§2)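 Primary testing used CD133+ neurospheres from four GBM patients, seven concentrations, 48 h exposure and ATP-based viability; confirmation added three slower-growing patient lines.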

[2] = molecular target: Nuclear receptor subfamily 1 group I member 2 (Rattus norvegicus) (UniProt Q9R1A7); assay: qHTS assay for small molecule activators of the rat pregnane X receptor (rPXR) signaling pathway (AID 651751; call rule not given here; further: 0% is about no effect); conditions: rPXR reporter cells, luciferase (One-Glo), 24 h
Sequence of Nuclear receptor subfamily 1 group I member 2 (Rattus norvegicus) (Q9R1A7 whole entry, looked up): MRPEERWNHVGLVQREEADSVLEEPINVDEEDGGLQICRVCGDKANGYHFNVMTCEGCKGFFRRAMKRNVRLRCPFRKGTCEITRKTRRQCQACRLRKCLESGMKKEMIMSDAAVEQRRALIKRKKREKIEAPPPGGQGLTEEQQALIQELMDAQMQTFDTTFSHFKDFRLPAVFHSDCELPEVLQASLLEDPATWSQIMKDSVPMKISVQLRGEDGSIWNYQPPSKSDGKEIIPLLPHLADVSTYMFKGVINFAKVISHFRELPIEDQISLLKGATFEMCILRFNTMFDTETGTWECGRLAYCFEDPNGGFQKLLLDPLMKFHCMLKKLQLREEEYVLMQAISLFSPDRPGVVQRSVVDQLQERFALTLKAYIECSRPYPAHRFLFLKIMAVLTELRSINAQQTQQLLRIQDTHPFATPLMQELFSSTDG

[3] = qHTS assay for small molecule activators of the human pregnane X receptor (PXR) signaling pathway (AID 720659; call rule not given here; further: 0% is about no effect)
astro = assay: Drug repurposing screens with cells derived from glioblastoma tumor samples (AID 1345199); conditions: viability, ATP luminescence, 48 h; series mostly up to 45.9 µM; further: nearly all actives have a fitted effect of over 40% in size; further: potency means the concentration at half of the fitted maximal effect; on activity, negative = cell killing: on the % scale 0 is the no-effect control and ±100 the full control effect
Method in brief: as §2

[4] = at 45.9 µM (top of the series), tumour line B
[5] = at 45.9 µM (top of the series), tumour line D
[6] = at 46 µM (top of the series), tumour line A
[7] = at 46.1 µM (top of the series), tumour line C

O=C(O)c1cc(=O)[nH]c(=O)[nH]1
inactive: Potency (Es-2) | Potency (HeLa) | Potency (Hek293T) | Potency (JEG-3) | Potency (OV90) | Potency (PA-1) | Potency (SKOV3) | Potency (Tov-21-G) | Potency (Tov112D) | activity, negative = cell killing [1, 4] -3.6% | activity, negative = cell killing [1, 5] 11.2% | activity, negative = cell killing [1, 6] -24.7% | activity, negative = cell killing [1, 7] -0.704% | max response [2] -3.54% | outcome [3]

Nc1nc(N)nc(-c2cc(Cl)ccc2Cl)n1
inactive: Potency (Es-2) | Potency (HeLa) | Potency (Hek293T) | Potency (JEG-3) | Potency (OV90) | Potency (PA-1) | Potency (SKOV3) | Potency (Tov-21-G) | Potency (Tov112D) | activity, negative = cell killing [1, 4] 1.99% | activity, negative = cell killing [1, 5] 7.54% | activity, negative = cell killing [1, 7] 13.1% | Potency (astro)

O=c1cc(O)c(Cl)c[nH]1
inactive: Potency (Es-2) | Potency (HeLa) | Potency (Hek293T) | Potency (JEG-3) | Potency (OV90) | Potency (SKOV3) | Potency (Tov-21-G) | Potency (Tov112D) | activity, negative = cell killing [1, 4] -16% | activity, negative = cell killing [1, 5] 7.88% | activity, negative = cell killing [1, 6] -15.8% | activity, negative = cell killing [1, 7] -29.9%

O=C(N[C@H](CO)[C@H](O)c1ccc([N+](=O)[O-])cc1)C(Cl)Cl
inactive: Potency (Es-2) | Potency (HeLa) | Potency (Hek293T) | Potency (JEG-3) | Potency (PA-1) | Potency (SKOV3) | Potency (Tov112D) | activity, negative = cell killing [1, 4] -13.1% | activity, negative = cell killing [1, 6] -46.2% | activity, negative = cell killing [1, 7] -18.2% | activity, negative = cell killing ([1]; at 91.6 µM (top of the series), tumour line B) -17.6% | Potency (astro) | max response [2] -5.66% and -3.04%

Cc1cc(NS(=O)(=O)c2ccc(N)cc2)no1
inactive: Potency (Es-2) | Potency (HeLa) | Potency (Hek293T) | Potency (JEG-3) | Potency (OV90) | Potency (PA-1) | Potency (SKOV3) | Potency (Tov-21-G) | Potency (Tov112D) | activity, negative = cell killing [1, 4] 0.277% | activity, negative = cell killing [1, 5] -26.8% | activity, negative = cell killing [1, 6] -6.57% | activity, negative = cell killing [1, 7] 7.15% | max response [2] 3.86% | outcome [3]

CCc1c2c(nc3ccc(OC(=O)N4CCC(N5CCCCC5)CC4)cc13)-c1cc3c(c(=O)n1C2)COC(=O)[C@]3(O)CC
active: Potency (Es-2) 14.1 µM | Potency (PA-1) 12.6 µM | Potency (Tov112D) 10 µM | Potency ([1]; tumour line A) 1 µM
inactive: Potency (HeLa) | Potency (Hek293T) | Potency (JEG-3) | Potency (OV90) | Potency (Tov-21-G) | activity, negative = cell killing [1, 7] -5.46%

Cc1cccc(N(C)C(=S)Oc2ccc3ccccc3c2)c1
inactive: Potency (Es-2) | Potency (HeLa) | Potency (Hek293T) | Potency (OV90) | Potency (PA-1) | Potency (SKOV3) | Potency (Tov-21-G) | Potency (Tov112D) | activity, negative = cell killing ([1]; at 20 µM (top of the series), tumour line C) -6.63% | activity, negative = cell killing ([1]; at 21.2 µM (top of the series), tumour line B) -15.9% | activity, negative = cell killing ([1]; at 21.2 µM (top of the series), tumour line D) -7.02%

CCn1cc(C(=O)O)c(=O)c2cc(F)c(N3CCN(C)CC3)cc21
inactive: Potency (Es-2) | Potency (HeLa) | Potency (Hek293T) | Potency (JEG-3) | Potency (OV90) | Potency (PA-1) | Potency (SKOV3) | Potency (Tov-21-G) | Potency (Tov112D) | activity, negative = cell killing [1, 4] -12.6% | activity, negative = cell killing [1, 5] -0.981% | activity, negative = cell killing [1, 7] -19.8% | Potency (astro)

COc1ccc(-c2ccc3cc(C(=O)O)ccc3c2)cc1C12CC3CC(CC(C3)C1)C2
inactive: Potency (Es-2) | Potency (HeLa) | Potency (Hek293T) | Potency (JEG-3) | Potency (OV90) | Potency (PA-1) | Potency (SKOV3) | Potency (Tov-21-G) | Potency (Tov112D) | Potency (astro)

COc1nc(N)nc2c1ncn2[C@@H]1O[C@H](CO)[C@@H](O)[C@@H]1O
inactive: Potency (Es-2) | Potency (HeLa) | Potency (Hek293T) | Potency (JEG-3) | Potency (OV90) | Potency (PA-1) | Potency (SKOV3) | Potency (Tov-21-G) | Potency (Tov112D) | activity, negative = cell killing [1, 4] -17.9% | activity, negative = cell killing [1, 5] 6.59% | activity, negative = cell killing [1, 6] -10% | activity, negative = cell killing [1, 7] -10.9% | Potency (astro)

NC(=O)N1c2ccccc2CC(=O)c2ccccc21
inactive: Potency (Es-2) | Potency (HeLa) | Potency (Hek293T) | Potency (JEG-3) | Potency (OV90) | Potency (PA-1) | Potency (SKOV3) | Potency (Tov-21-G) | Potency (Tov112D) | activity, negative = cell killing [1, 4] -29.6% | activity, negative = cell killing [1, 5] -1.67% | activity, negative = cell killing [1, 7] -9.41% | Potency (astro)

CCCOc1ccc(C(=O)OCCN(CC)CC)cc1N
active: Potency ([1]; tumour line A) 14.1 µM
inactive: Potency (Es-2) | Potency (HeLa) | Potency (Hek293T) | Potency (JEG-3) | Potency (OV90) | Potency (PA-1) | Potency (SKOV3) | Potency (Tov-21-G) | Potency (Tov112D) | activity, negative = cell killing [1, 7] -16.2% | Potency (astro)

OC(Cn1cncn1)(Cn1cncn1)c1ccc(F)cc1F
inactive: Potency (Es-2) | Potency (HeLa) | Potency (Hek293T) | Potency (JEG-3) | Potency (OV90) | Potency (PA-1) | Potency (SKOV3) | Potency (Tov-21-G) | Potency (Tov112D) | activity, negative = cell killing [1, 4] -6.67% | activity, negative = cell killing [1, 5] -19.6% | activity, negative = cell killing [1, 6] -17.5% | activity, negative = cell killing [1, 7] -6.89% | max response [2] 4.95%

CC(C)(C#N)c1cc(Cn2cncn2)cc(C(C)(C)C#N)c1
inactive: Potency (Es-2) | Potency (HeLa) | Potency (Hek293T) | Potency (JEG-3) | Potency (OV90) | Potency (PA-1) | Potency (SKOV3) | Potency (Tov-21-G) | activity, negative = cell killing [1, 4] -13.4% | activity, negative = cell killing [1, 5] -8.79% | activity, negative = cell killing [1, 7] -3.92% | Potency (astro)

CN1CCN(c2c(F)cc3c(=O)c(C(=O)O)cn(CCF)c3c2F)CC1
inactive: Potency (Es-2) | Potency (HeLa) | Potency (Hek293T) | Potency (JEG-3) | Potency (OV90) | Potency (PA-1) | Potency (SKOV3) | Potency (Tov-21-G) | Potency (Tov112D) | activity, negative = cell killing [1, 4] -2.67% | activity, negative = cell killing [1, 5] -2.82% | activity, negative = cell killing [1, 6] -15.5% | activity, negative = cell killing [1, 7] -9.27% | Potency (astro)

CCN[C@H]1C[C@H](C)S(=O)(=O)c2sc(S(N)(=O)=O)cc21
inactive: Potency (Es-2) | Potency (HeLa) | Potency (Hek293T) | Potency (JEG-3) | Potency (OV90) | Potency (PA-1) | Potency (SKOV3) | Potency (Tov-21-G) | Potency (Tov112D) | activity, negative = cell killing [1, 4] -1.09% | activity, negative = cell killing [1, 5] 3.44% | activity, negative = cell killing [1, 7] -27% | Potency (astro)
